Results on 75 molecules are retold here after PubChem BioAssay AID624417 (National Center for Advancing Translational Sciences (NCATS), 2012).

Molecules are shown by their SMILES. Screen size: about 410,000 compounds; about 6,400 (1.6%) were called active. Where a call stands in place of a potency, no number is given. Another 20% or so got no clear call; they are omitted. The sample holds actives, similar compounds and a random draw of the others, so the mix is not that of the screen. The call rests on the fitted dose curve; in most records, active means well fitted inhibition curve with a large enough effect; inconclusive means small, poorly fitted or top-dose-only effect; inactive means no such curve, though single readings can be large or run the other way.
Potency means the concentration at half of the fitted maximal effect.

For the experiment, the target named is Glucagon-like peptide 1 receptor (Homo sapiens) (UniProt P43220). As to the kind of experiment: qHTS of GLP-1 Receptor Inverse Agonists (Inhibition Mode). Further: nearly all actives have a fitted effect of over 55% in size. Conditions: HEK293 GLP-1R CRE-luciferase, luminescence, 24 h, GLP-1R form is constitutively active; series mostly up to 38.3 µM. In short, it runs like this: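 HEK293 cells stably co-expressing constitutively active GLP-1R and a cAMP-responsive luciferase reporter were seeded in DMEM with 10% Nu serum, given compounds after 12 h, and incubated 24 h at 37 deg C. Luminescence was then read.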
Glucagon-like peptide 1 receptor (Homo sapiens), sequence (P43220 whole entry, looked up): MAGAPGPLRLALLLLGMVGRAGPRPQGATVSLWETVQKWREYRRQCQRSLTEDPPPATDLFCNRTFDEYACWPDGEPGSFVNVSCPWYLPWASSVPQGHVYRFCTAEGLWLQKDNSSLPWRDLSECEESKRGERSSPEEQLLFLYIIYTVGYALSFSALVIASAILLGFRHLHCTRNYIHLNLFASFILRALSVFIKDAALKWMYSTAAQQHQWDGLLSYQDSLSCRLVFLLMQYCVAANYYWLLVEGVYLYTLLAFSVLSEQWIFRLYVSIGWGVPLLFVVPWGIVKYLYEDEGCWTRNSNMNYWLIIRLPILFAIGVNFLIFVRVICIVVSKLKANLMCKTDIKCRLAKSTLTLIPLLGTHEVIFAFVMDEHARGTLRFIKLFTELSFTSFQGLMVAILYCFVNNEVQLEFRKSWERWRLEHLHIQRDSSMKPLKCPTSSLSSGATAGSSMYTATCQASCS
With `O=C1c2ccccc2S(=O)(=O)N1Cc1c(F)cccc1Cl`, the Potency result is “inactive”. Turning to `CCCCn1c(CN2CCN(CCO)CC2)nc2ccccc21`, the Potency entry is “inactive”. For `Cc1ccc2nc(-c3ccccc3)c(CC3CCCCC3)n2c1`, the Potency entry was “inactive”.

For `O=[N+]([O-])c1ccc(N2CCN(S(=O)(=O)c3ccccc3)CC2)cc1N1CCc2ccccc2C1`, the Potency entry was “inactive”. On to `COc1cccc(-c2nc(CS(=O)(=O)CC(=O)N3CCN(c4cc(C)ccc4C)CC3)c(C)o2)c1`, for which the Potency was 7.94 µM (active).

For `CCN(CC(=O)Nc1cc(Cl)ccc1C)C(=O)CN1C(=O)NC2(CCCC2)C1=O`, the Potency result is “inactive”. Same read-out and setting: with `Cc1c(Br)cc(C(=O)N2CCCCCC2)c(C)c1C` the figure was 10 µM (active); with `CCOC(=O)[C@]12CCCC=C1N(CCC1=CCCCC1)C(=O)[C@H](CC(=O)NCCCOC)C2`, “inactive”; with `Cc1cccc(CN2CCN(C3CN(Cc4ccccc4)S(=O)(=O)C3)CC2)c1` (stereo not given), “inactive”. Same read-out and setting: next, `CCOC(=O)N1CCN(C(=O)c2nn(-c3ccc(C)cc3)c(=O)c3c2c2ccccc2n3C)CC1`: “inactive”; `CCc1oc(-c2ccc(OC)cc2)c(C(=O)OCCCCCO)c1C(C)OCCO` (stereo not given): “inactive”.

On to `CC(C)(C)c1ccc(S(=O)(=O)NC(=O)C2(C)CCN2C(=O)CC2CC2)cc1` (stereo not given), for which the Potency entry is “inactive”. Still for that read-out and setting: next, `COCCOCCn1cnc2ccccc21`: “inactive”. In the case of `CCC(=O)N1Cc2cc(C(=O)NCc3cccc(F)c3)nc(-c3cccc(C4=CCCC4)c3)c2[C@H]1CCO`, the Potency entry is “inactive”. `C=C(Br)Cn1c(CCCC)nc2ccccc21`: the Potency was 2.82 µM (active). The same measure, in the same setting: next, `Cc1cccc(N2CC(C(=O)Nc3ccccc3N3CCCC3)CC2=O)c1C` (stereo not given): “inactive”. As to `COc1ccc(-c2ccc3c(c2)C2CC3CCN2CCC#N)cc1` (stereo not given), the Potency result is “inactive”. In the case of `N#Cc1ccc(Oc2cc(C(F)(F)F)nc(-c3ccccn3)n2)cc1`, the Potency entry is “inactive”. Regarding `COc1cc(OC)c(C(=O)N2CCCC2)cc1OC`, the Potency result is “inactive”. On the same count and under the same terms, next, `COc1ccc(Cl)cc1-n1c(C)cc(C(=O)OCC(=O)N2CC(=O)Nc3ccccc32)c1C`: 10 µM (active); `COc1ccc(N2CCC(N3CCN(C)C(CCO)C3)CC2)cc1` (stereo not given): “inactive”; `COc1cc(C=NC2CCCCC2)ccc1O`: “inactive”. In the case of `Nc1nonc1-n1nnc(C(=O)N/N=C/c2c[nH]c3ccccc23)c1-c1ccccc1`, the Potency was 12.6 µM (active).

As to `COc1ccc(-c2nn(-c3ccccc3)cc2/C=C\C(=O)Nc2ccc(C(=O)O)cc2)cc1`, the Potency entry was “inactive”. Turning to `CCOC(=O)N1CCN(C(c2ccnc3ccccc23)c2nnnn2-c2c(C)cccc2C)CC1` (stereo not given), the Potency entry was “inactive”. In the case of `Cc1cc(C)cc(C(=O)NCCN2CCOCC2)c1`, the Potency result is “inactive”. Consider `CN(Cc1ccccc1F)C(=O)C(Cc1ccccc1)NC(=O)c1ccccc1` (stereo not given), for which the Potency is 11.2 µM (active). Same read-out and setting: with `CCCCn1nnnc1C(c1cccc(OC)c1OC)N1CCN(C/C=C/c2ccccc2)CC1` (stereo not given) the entry was “inactive”; with `CCCS(=O)(=O)N1CCC(CCOc2ccccc2)(C(=O)OCC)CC1`, “inactive”. Still for that read-out and setting: with `COC(=O)[C@]12CCCCC=C1N(Cc1ccco1)C(=O)[C@H](CC(=O)NCC1CCCCC1)C2` the entry was “inactive”.

For the molecule `N#CCSc1nc2ccc(N3CCOCC3)cc2c(=O)n1CCc1ccccc1`, the Potency entry was “inactive”. Still for that read-out and setting: next, `COc1cc(CNC2CCCC2)c(Br)cc1OCc1ccccc1`: 3.16 µM (active). Still for that read-out and setting: with `Cc1ccc(/C=C2\SC(=S)N(CCC(=O)Nc3ccc(O)cc3)C2=O)cc1` the entry was “inactive”. On the same count and under the same terms, next, `C=CCOC(=O)c1ccccc1C(=O)OCC=C`: “inactive”. In the case of `Cc1ccc(C(=O)NCCNS(=O)(=O)c2ccccc2)cc1`, the Potency entry was “inactive”. On to `C[C@@H]1CN([C@H](C)CO)C(=O)CCCn2nncc2CO[C@@H]1CN(C)S(=O)(=O)c1cccc(C#N)c1`, for which the Potency entry was “inactive”. Still for that read-out and setting: next, `COC(=O)c1ccc2nc(-c3ccccc3)c(Cc3ccc(OC)cc3C)n2c1`: “inactive”. Turning to `COC(=O)NC1(C(F)(F)F)NC(=O)N(C2CCCCC2)C1=O` (stereo not given), the Potency result was “inactive”.

On to `Cc1nc2ccccn2c(=O)c1NC(=O)c1ccc(Br)o1`, for which the Potency entry is “inactive”. As to `OC(COc1ccc(F)cc1Cl)CN1CCc2ccccc2C1` (stereo not given), the Potency is 10 µM (active).

Regarding `COc1ccccc1OCC(O)CN1CCOCC1` (stereo not given), the Potency result is “inactive”. For the molecule `O[C@H]1CN(Cc2cccs2)[C@@H](c2ccc(Cl)cc2)C[C@@H]1n1cc(C2CC2)nn1`, the Potency entry is “inactive”. The same measure, in the same setting: next, `COc1ccc(C(C)C)cc1-c1ccc2nncn2c1`: “inactive”. The same measure, in the same setting: next, `CC(=O)Nc1ccc2c3c(ccc([N+](=O)[O-])c13)CC2`: “inactive”; `CNc1cncc(-c2cccc(C(=O)N3CCOCC3)c2)n1`: “inactive”.

`CN(C)C(CNC(=O)c1cccc(C#N)c1)c1ccco1` (stereo not given): the Potency entry is “inactive”. The same measure, in the same setting: next, `CN1CCN(CCNC(=O)Nc2ccc([N+](=O)[O-])cc2)CC1`: “inactive”; `COc1ncnc2c1ncn2CCCNCCN1CCOCC1`: “inactive”; `CCNC(=O)C1(C)CCN(Cc2ccc(C(=O)OCC)o2)C1` (stereo not given): “inactive”. Still for that read-out and setting: next, `COc1ccc(S(=O)(=O)N2CCC(C(=O)NCCC(=O)NCCc3cccc(F)c3)CC2)cc1`: “inactive”; `CCOc1ccc(NC(=O)c2cn(C3CCCCC3)c(=O)c3c2c2ccccc2n3C)cc1`: “inactive”. In the case of `CS(=O)(=O)c1cccc(-c2ccc3nncn3c2)c1`, the Potency entry is “inactive”.

Regarding `Cc1nc2ccccc2c(C(=O)O)c1-c1ccccn1`, the Potency result was “inactive”. On the same count and under the same terms, next, `Cc1ccc(NC(=O)COC(=O)CN2CCSC2=O)cc1F`: “inactive”; `Cc1csc(SCC(=O)Nc2ccc(C)c(S(=O)(=O)N(C)C)c2)n1`: “inactive”. `c1ccc(C[C@H]2CNCCN2CCC23CC4CC(CC(C4)C2)C3)cc1`: the Potency is 10 µM (active). Still for that read-out and setting: next, `Cc1cc2c(cc1C)N1C(=O)c3cc4ccccc4cc3NC(=O)C1C(=O)N2` (stereo not given): “inactive”; `N#C/C(=C(/O)Cc1cccc2ccccc12)c1nc2ccccc2s1`: “inactive”; `Cc1ccc(NNC(=O)C2CCC2)cc1C`: 6.31 µM (active).

With `CCCCNC(=O)c1ccc(-n2c(=S)[nH]c3ccccc3c2=O)cc1`, the activity change, negative = inhibition is 11.5% [at 7.66 µM] (inactive). In the case of `CCc1nc2c(OCCOc3ccccc3)cccn2c1N(C)C(=O)c1ccccc1F`, the Potency entry is “inactive”. Still for that read-out and setting: with `C[C@H]1Cn2cnc(C(=O)N[C@H](C)c3ccccc3)c2C(=O)N1` the entry was “inactive”. For the molecule `C[C@H](CO)N1C[C@H](C)[C@@H](CN(C)S(=O)(=O)c2ccc(Oc3ccccc3)cc2)OCc2cn(nn2)CCCC1=O`, the Potency result is “inactive”. Same read-out and setting: with `COc1cccc(NC(=O)N(Cc2cn(C)c3ccccc23)C2CCCCCC2)c1` the figure was 10 µM (active); with `OCc1ccc(OCCCOc2cccc3cccnc23)cc1`, “inactive”.

On to `O=S(=O)(Cc1ccccc1)c1nc2ccccc2n1Cc1ccccn1`, for which the activity change, negative = inhibition was 0.0124% [at 7.66 µM] (inactive).

For the molecule `Cn1c(S(=O)(=O)O)nc2ccccc21`, the Potency entry is “inactive”. Same read-out and setting: with `COc1ccc(C(CNC(=O)COc2ccccc2OC)N2CCCCC2)cc1` (stereo not given) the entry was “inactive”; with `CCC1CCCCN1CCCNC(=O)C1CCC(Cn2c(=O)[nH]c3ccccc3c2=O)CC1` (stereo not given), “inactive”; with `C[C@H](CO)N1C[C@H](C)[C@@H](CN(C)Cc2ccc3c(c2)OCO3)OCc2cnnn2CCCC1=O`, “inactive”. Regarding `CCOC(=O)C1(CCOc2ccccc2)CCN(Cc2cc(OC)cc(OC)c2)CC1`, the Potency is 10 µM (active). Same read-out and setting: with `CCOc1ccc(CCN2C(=O)C(=O)N([C@@H](Cc3ccc(O)cc3)CN3CCC[C@H]3CN3C(=O)C(=O)NC[C@@H]3CC(C)C)C[C@@H]2Cc2ccccc2)cc1` the entry was “inactive”; with `COc1ccc(CNC(=O)Cn2nnc(-c3ccccc3F)n2)cc1`, “inactive”; with `CCCCC(O)C1=C[N+](=O)CC=C1` (stereo not given), “inactive”. Still for that read-out and setting: with `COc1cccc(-c2cccc(NC(=O)C3CCN(C4CCC4)CC3)c2)c1` the entry was “inactive”.
